Source: PubChem (National Center for Advancing Translational Sciences (NCATS))
Hits are enriched below; roughly 6.9% of the tested compounds scored in any of these assays.
KB-V1 cytotox = kills drug-selected multidrug resistant KB-V1 cells; KB-V1 MDR cells viability, CellTiter-Glo, 72 h; Potency, µM (highest dose often 46.1 µM), usual class: cytotoxic; hit rate 3.4% among 400,000; AID 1347076; further: potency means the concentration at half of the fitted maximal effect; on the % scale 0 is the no-effect control and ±100 the full control effect; nearly all actives have a fitted effect of over 60% in size
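Following 72 h at 37 degrees C with compound, KB-V1 cell viability was read by CellTiter-Glo luminescence, medium being phenol-red-free DMEM plus 10% FBS; concentration-response parameters came from normalized, curve-fitted qHTS data.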
KB-3-1 cytotox = kills parental KB-3-1 adenocarcinoma cells; AID 1347075; Potency, µM (highest dose often 46.1 µM), usual class: cytotoxic; KB-3-1 viability, CellTiter-Glo ATP luminescence, 72 h; hit rate 1.4% among 400,000; further: potency means the concentration at half of the fitted maximal effect; on the % scale 0 is the no-effect control and ±100 the full control effect; nearly all actives have a fitted effect of over 60% in size
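Screening of KB-3-1 cells (DMEM, 10% FBS, phenol-red free) ran from lowest to highest compound concentration; after 72 h at 37 °C viability was read luminescently and curves fitted.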
SW480 rereplic = DNA re-replication induction in SW480 cells; SW480 DNA re-replication, Hoechst DNA content imaging, 48 h; Potency, µM (series often up to 46.1 µM), without a hit: at the highest dose re-replication activation, usual class: activators; hit rate 1.8% among 340,000; AID 624297; further: potency means the concentration at half of the fitted maximal effect; % of control where 0% means no effect; nearly all actives have a fitted effect of over 55% in size
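Readout is total intensity of Hoechst-stained nuclei, excited at 405 nm and collected at 500-530 nm. Compound treatment lasted 48 hr at 37 C in 5% CO2 before staining.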
ASM inhibitor = human S-ASM enzyme inhibition; hit rate 0.006% among 340,000; placental ASM, HMU-PC fluorogenic substrate, 60 min; Potency, µM (series often up to 57.5 µM), without a hit: at the highest dose activity change, negative = inhibition, hits mostly inhibitors; P17405; further: potency means the concentration at half of the fitted maximal effect
Target sequence (P17405 47-631 limits assumed): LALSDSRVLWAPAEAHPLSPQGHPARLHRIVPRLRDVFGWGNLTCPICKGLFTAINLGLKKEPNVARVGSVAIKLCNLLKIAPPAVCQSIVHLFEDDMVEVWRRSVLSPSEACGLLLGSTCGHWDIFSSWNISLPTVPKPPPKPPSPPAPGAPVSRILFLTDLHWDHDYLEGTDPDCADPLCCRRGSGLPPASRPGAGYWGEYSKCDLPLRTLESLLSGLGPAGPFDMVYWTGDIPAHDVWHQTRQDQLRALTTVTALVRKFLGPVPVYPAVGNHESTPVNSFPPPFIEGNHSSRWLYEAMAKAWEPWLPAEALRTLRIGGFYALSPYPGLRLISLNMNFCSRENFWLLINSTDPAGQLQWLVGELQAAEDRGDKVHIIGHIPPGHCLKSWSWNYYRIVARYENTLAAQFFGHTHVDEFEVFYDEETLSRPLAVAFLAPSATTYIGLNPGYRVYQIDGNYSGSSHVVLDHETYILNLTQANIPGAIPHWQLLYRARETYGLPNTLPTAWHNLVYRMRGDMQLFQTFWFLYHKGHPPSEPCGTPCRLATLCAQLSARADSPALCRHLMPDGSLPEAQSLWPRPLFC
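Fluorogenic HMU-PC substrate (9 uM final) is turned over by placental ASM in 60 min at 37 C after a 10 min compound preincubation. Reaction ended by alkaline stop (pH 10), with fluorescence read at 386/447 nm.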
MCF10A rereplic = DNA re-replication induction in MCF 10a cells. MCF 10A DNA re-replication, Hoechst nuclear intensity, 48 h. Potency, µM (series often up to 46.1 µM), for inactives: at the top dose activity, positive = re-replication, actives largely listed as activators. hit rate 2.9% among 350,000. AID 624296; further: potency means the concentration at half of the fitted maximal effect; % of control where 0% means no effect; nearly all actives have a fitted effect of over 50% in size
Giardia kill = kills Giardia lamblia; activity change, % at 7.66 µM, hits read low; Giardia lamblia trophozoite viability; hit rate 0.15% among 340,000; AID 540267; in the data active means activity change below about -80%; inconclusive means between about -30% and that limit;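 further: parasites exposed to compound for two days anaerobically before the ATP read; on the % scale 0 is the no-effect control and ±100 the full control effect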
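Trophozoite viability was measured as ATP-dependent luminescence, read 15-30 min after reagent addition. Before that, parasites at 100 cells/well were exposed to compounds for 48 h, anaerobically, at 37 deg C.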
* hit, by the source's call; i = inactive; u = inconclusive; x = not tested or not shown; ! = a repeat was not active; [ ] = dose if it differs, or a comment. Unless noted, the call rests on the fitted dose curve; in most records, active means well fitted curve in the direction sought with a large enough effect; inconclusive means small, poorly fitted or top-dose-only effect, or another doubt; inactive means no such curve, though single readings can be large; an effect the other way counts as inactive or inconclusive.

SMILES	KB-V1 cytotox	KB-3-1 cytotox	SW480 rereplic	ASM inhibitor	MCF10A rereplic	Giardia kill
Cc1cc(C)c(NC(=O)CN(C2CCCCC2)C2CCCCC2)c(C)c1	u	i	1.8µM*	-4%	3.7µM*	10
O=c1[nH]c(N/N=C\c2ccc3c(c2)OCO3)nc2ccccc12	i	u	4%	103%	19%	-3
O=c1[nH]c(=O)n(C2CCCCC2)c(O)c1C1=Nc2ccccc2SC(c2ccc(Cl)cc2)C1 (configuration not stated)	i	i	x	x	x	x
O=C(CN1CCC(C(=O)c2ccc(F)cc2)CC1)Nc1ccccc1	4.6µM*	i	1%	0%	2%	9
CS(=O)(=O)Nc1ccc(-c2ccc(/C=C3\SC(N)=NC3=O)o2)cc1	i	i	14%	-3%	23µM*	1
CCOC(=O)N1CC=C2C(C#N)=C(N)C(C#N)(C#N)[C@H](c3cccs3)C2C1 (some centres not stated)	9.2µM*	i	4%	10%	13%	-2
COc1ccc(/C=N/OCC(=O)NC(c2ccccc2)c2ccccc2)cc1OC	2.3µM*	u	0%	-2%	21%	u
Cc1ccc(NC(=O)Cc2ccccc2)cc1S(=O)(=O)N1CCOCC1	23µM*	i	-3%	-2%	4%	18
CS(=O)(=O)Nc1cccc(NC(=O)C2Cc3c(-c4cccc(F)c4)ccnc3O2)c1 (configuration not stated)	u	6.5µM*	x	x	x	x
CCOC(=O)c1cc(CC)sc1NC(=O)c1ccc(N2CCOCC2)c([N+](=O)[O-])c1	i	i	-3%	-6%	27%	11
Cc1cccc(-c2nsc(SCC(=O)NCC3CCCO3)n2)c1 (configuration not stated)	u	u	-4%	-2%	17%	33
CN(C)c1cccc(S(=O)(=O)N2CCCN(S(=O)(=O)c3ccc4c(c3)OCCO4)CC2)c1	i	i	x	x	x	x
O=C(NCC(c1ccco1)N1CCc2ccccc21)C(=O)Nc1ccccc1F (configuration not stated)	16µM*	15µM*	u	-2%	u	37
O=C(Nc1ccc2nc3n(c(=O)c2c1)CCCC3)c1cccc([N+](=O)[O-])c1	u	i	1%	-5%	0%	9
Cc1ccc(Cl)c(NC(=O)CCl)c1Cl	i	23µM*	11%	-2%	4%	1
COc1cc(NC(=O)c2ccccc2)c(OC)cc1NC(=O)Cc1ccc(Br)cc1	i	i	u	-1%	12µM*	15
COc1ccc(N(C)S(=O)(=O)c2ccc3c(c2)n(C)c(=O)c(=O)n3C)cc1	i	i	x	x	x	x
FC(F)Oc1ccccc1/C=N/n1cnc2ccccc21	u	u	-9%	-7%	-4%	-3
CCN(CC)CCNc1ccc(C)c2sc3ccc(O)cc3c(=O)c12	4.6µM*	u	u	u	5%	1
Cc1c2ccccc2cc(Cc2ccccc2)[n+]1C	i	15µM*	-5%	-2%	-21%	18
C=CCNC(=S)NNC(=O)c1ccc(OCC(C)C)cc1	i	i	18µM*	-2%	-2%	9
CCN(CC)c1ccc(NC(=O)c2c(C)nn(-c3ccc(F)cc3)c2-n2cccc2)c(C)c1	21µM*	u	x	x	x	x
CO[C@]1(NC(=O)CSCC#N)C(=O)N2C(C(=O)O)=C(CSc3nnnn3C)CS[C@H]21	x	x	1%	x	8%	x
S=C(NCc1ccco1)N1CCN(c2nc(-c3ccc(Cl)cc3)cs2)CC1	i	u	4%	-16%	11%	11
Cc1cc(NC(=O)c2cnn3c(C(F)F)cc(-c4ccccc4)nc23)no1	i	i	-16%	-6%	u	-6
SMILES	KB-V1 cytotox	KB-3-1 cytotox	SW480 rereplic	ASM inhibitor	MCF10A rereplic	Giardia kill
CCOC(=O)Cc1csc(SCC(=O)N2CCN(c3ccc(OC)cc3)CC2)n1	21µM*	i	-4%	-1%	5%	10
Cc1nn(C)cc1/C=N/NC(=S)Nc1ccccc1	u	i	1.6µM*	2%	12%	6
Cc1ccc(S(=O)(=O)NCCSc2nnnn2-c2ccc(C(N)=O)cc2)cc1	u	i	-8%	0%	-14%	-1
COc1ccccc1NC(=O)Cn1c(=O)n(Cc2ccccc2)c(=O)c2ccccc21	i	i	x	x	x	x
Cc1cnc(=O)[nH]c1SCC(=O)c1ccc(F)cc1	i	i	74%	7%	18µM*	2
CCCN1C(=O)/C(=C/c2ccc(C)o2)SC1=Nc1ccc(OC)cc1	i	i	1%[9.22 µM]	-24%	16µM*	10
CC(=O)c1cc2ccc(O)cc2oc1=O	i	i	18µM*	i	21µM*	1
O=C(Nc1ccccc1)C1=C[C@H](c2ccc(C(F)(F)F)cc2)C[C@H](OCc2ccc(CO)cc2)O1	i	i	1%	-24%	26µM*	2
O=C(Nc1nc(-c2ccccn2)cs1)C1CC1	i	u	u	-7%	7%	8
CC(=O)Nc1cccc(-c2ccnc3c2CC(C)(C(=O)Nc2cccc(Oc4ccccc4)c2)O3)c1 (configuration not stated)	21µM*	u	x	x	x	x
COCCNc1oc(-c2ccc(OC)cc2)nc1C#N	i	i	x	x	x	x
COc1ccccc1N=C1NC(=O)/C(=C/c2ccc(N(C)C)cc2)S1	7.3µM*	10µM*	4.1µM*	-13%	9.2µM*	20
CCc1ccc(NC(=O)COC(=O)c2ccccc2OCC(=O)N(C)C)cc1	i	i	x	x	x	x
CCN1C(=O)c2cccc3c(S(=O)(=O)Nc4ccc(O)c(C(=O)O)c4)ccc1c23	i	i	0%	7%	6%	-14
COc1cc2c(cc1OC)C(c1oc(-c3ccc(-c4cc(Cl)ccc4Cl)o3)cc1C)=NCC2	i	u	x	x	x	x
CN(Cc1ccccc1)Cc1nc2c(c(=O)n(C)c(=O)n2C)n1CCc1ccccc1	i	i	-2%	-1%	7%	-5
COc1ccc(CN2CCc3c(c(=O)n4ncc(C(=O)N5CCN(c6ccccc6OC)CC5)c4n3C)C2)cc1	i	u	x	x	x	x
NCCc1nnc(SCc2ccc(Cl)cc2)o1	u	i	x	x	x	x
CC1(C)Cc2c(sc3nnn(Cc4ccccc4)c(=O)c23)CO1	i	i	1%	-1%	u	-27
O=C(Cc1ccc(Cl)cc1)NCCS(=O)(=O)N1CCN(c2ccccc2F)CC1	7.3µM*	13µM*	u	-4%	18µM*	-15
